From the supplement of paper PMC6555819

test system: PPARg:RXRa (NR concentration 180 nM, RXRa partner concentration 90 nM); assay: PBM binding z-score (relative to random genomic background probes); higher = stronger binding; sequences stand for … in GC…GCGATTGACAGCGTAGAATGAAGG
Method in brief: (§1)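 On custom Agilent 4×180K arrays, double-stranded probes with 34-nt variable regions carried direct-repeat seeds, single-nucleotide variants, half-site ablations or random human genomic background. Ligand-free nuclear receptor dimers were applied for 1 h, and binding was read with antibodies against each partner (one per run). Binding z-scores come from regression-normalized fluorescence, with the random background probes as reference.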

Sequence	PBM binding z-score
CGTCCAAGGTCGTAGGAGGTCAGTGAAGACAGAT	1.79
TCTGCTAGGTCAACGATGATCAGCTAATCTGCTA	2.74
TCAAATAGGTAAAGGTGAAAGTCGAACGATATGA	3.34
TCTATTAGTTGATTAGGGCAACTGAAACAGCGGA	0.0466
AGAATGAGGTAATACGTAGATCAGGGAAGAAAGT	1.04
ACTATTAGTTGACTTAGGACAACCGATACGACGC	1.11
AGTCAAAGTTCAGGACGAAGTAACGTAAAGCACG	4.78
TCTTGTAGATCAAGGGTTAAGAAAGCCGAAGCCT	5.36
CGAACTAGGTCGGAACAGGACAGTGAAGGATGAT	1.23
AGAACGAGGGCAATAAGTTGATAGCACGGGTGGC	1.44
AGAACGATGGCACGCTGAGTTGATAGCAGAGTAG	0.523
GATACAGGGTCAGCTAGAGGACAGAGTATGGAAA	3.93
TCATATAGGTAAATGCTAGGTGAAAGTGCGATCT	1.89
GCTAGTTGGTCAGTAAAAGGTCAGACACCGGTCG	1.79
AGAATGAGGTTACCAAACATCAGGGAAACGCTTG	2.42
ACTCGGAAGACAAAGGTCAGAGCTACGCCAGTGA	4.43
ACAGACAGGTTAGTGAAGGTAACTCAGCTGGACG	0.68
TCTATTAGTTGACTAGGGCAACCGAAACAGCGGA	0.971
ACTAGCAGGCCAAGTTTGGGTCACTTAAACAAAG	0.21
CCTACTGGGCCACGAAAGCTCATTGATTCAGTGA	1.08

Sequence	PBM binding z-score
ACTAGCAGGCCAGGTTTGGGTCACTCAAACAAAG	-0.123
TAGCCTACGTCAGATCGGGCCAGTATACGCTATA	0.214
TAGCCTAGGTCATTCAGGGGCCAGTTTAGAAAGC	1.98
CTCGAAAGGTCGTGCTCACGTGAGTATACCAAAC	2.9
GCTCGGAGGACAAGGTCAGAGCATTGTCCGTAGA	0.798
TAGCCTAGGTCAGATCGGGCAAGTATACGCTATA	0.654
CAAACTAGGTCAAGGTCATAGTCGGTTTGTGCCA	9.25
TTACCAAGGTGAAGGTCCTTGATCCCTCTGTAGA	1.33
CGAACGAGGGCATGAGTTGACAGCAAATGCCGAT	1.53
ATCGAAAGGTCGAACGTGAGTATACCCACCCGAA	2.81
TCTGCTAGGTCAGCTGGTCAGCTAACGAGCTGCC	0.828
GATACAGGGTCAGCCAGAGGCCAGAGTATGGAAA	4.13
GCTATTAGTTGAAAGGGCAACCCAATGATTCTCG	2.65
GCGACTGGGGCATCAGCAGTTTACCATAACTTAA	0.756
ATATGAAGGTTACATCCGGGTCATTCAGGCTATG	2.35
CGTCAAAGATCAACTAAGGTAACGTAAAGCACGC	0.897
AGATTGAGGTTAAGATCAGGGAAACAGAATACAT	1.96
GATACAGGGTCAAGGCCAGCGTACGCGTATTGAT	5.9
AGTACGAGGGCACGCTGAGTTGATAGCAGAGTAG	1.26
TGAATGAGGTTAAAGATCCGGGAACGTGGCGTCG	2.27

test system: PPARg:RXRa 270nM:90nM, anti-RXR (NR concentration 270 nM, RXRa partner concentration 90 nM); assay: as above
Method in brief: as §1

Sequence	PBM binding z-score
CGTCCAAGGTCGTAGGAGGTCAGTGAAGACAGAT	2.5
TCTGCTAGGTCAACGATGATCAGCTAATCTGCTA	2.86
TCAAATAGGTAAAGGTGAAAGTCGAACGATATGA	4.34
TCTATTAGTTGATTAGGGCAACTGAAACAGCGGA	1.87
AGAATGAGGTAATACGTAGATCAGGGAAGAAAGT	0.841
ACTATTAGTTGACTTAGGACAACCGATACGACGC	0.164
AGTCAAAGTTCAGGACGAAGTAACGTAAAGCACG	4.86
TCTTGTAGATCAAGGGTTAAGAAAGCCGAAGCCT	6.4
CGAACTAGGTCGGAACAGGACAGTGAAGGATGAT	0.719
AGAACGAGGGCAATAAGTTGATAGCACGGGTGGC	0.893
AGAACGATGGCACGCTGAGTTGATAGCAGAGTAG	-0.439
GATACAGGGTCAGCTAGAGGACAGAGTATGGAAA	3.23
TCATATAGGTAAATGCTAGGTGAAAGTGCGATCT	3.48
GCTAGTTGGTCAGTAAAAGGTCAGACACCGGTCG	3.25
AGAATGAGGTTACCAAACATCAGGGAAACGCTTG	2.19
ACTCGGAAGACAAAGGTCAGAGCTACGCCAGTGA	4.75
ACAGACAGGTTAGTGAAGGTAACTCAGCTGGACG	0.049
TCTATTAGTTGACTAGGGCAACCGAAACAGCGGA	2.37
ACTAGCAGGCCAAGTTTGGGTCACTTAAACAAAG	0.715
CCTACTGGGCCACGAAAGCTCATTGATTCAGTGA	1.15

Sequence	PBM binding z-score
ACTAGCAGGCCAGGTTTGGGTCACTCAAACAAAG	0.025
TAGCCTACGTCAGATCGGGCCAGTATACGCTATA	-0.86
TAGCCTAGGTCATTCAGGGGCCAGTTTAGAAAGC	2.15
CTCGAAAGGTCGTGCTCACGTGAGTATACCAAAC	3.42
GCTCGGAGGACAAGGTCAGAGCATTGTCCGTAGA	1.67
TAGCCTAGGTCAGATCGGGCAAGTATACGCTATA	0.623
CAAACTAGGTCAAGGTCATAGTCGGTTTGTGCCA	7.76
TTACCAAGGTGAAGGTCCTTGATCCCTCTGTAGA	2.39
CGAACGAGGGCATGAGTTGACAGCAAATGCCGAT	1.54
ATCGAAAGGTCGAACGTGAGTATACCCACCCGAA	2.76
TCTGCTAGGTCAGCTGGTCAGCTAACGAGCTGCC	1.78
GATACAGGGTCAGCCAGAGGCCAGAGTATGGAAA	3.7
GCTATTAGTTGAAAGGGCAACCCAATGATTCTCG	4.29
GCGACTGGGGCATCAGCAGTTTACCATAACTTAA	1.18
ATATGAAGGTTACATCCGGGTCATTCAGGCTATG	2.52
CGTCAAAGATCAACTAAGGTAACGTAAAGCACGC	0.957
AGATTGAGGTTAAGATCAGGGAAACAGAATACAT	2.19
GATACAGGGTCAAGGCCAGCGTACGCGTATTGAT	5.32
AGTACGAGGGCACGCTGAGTTGATAGCAGAGTAG	0.976
TGAATGAGGTTAAAGATCCGGGAACGTGGCGTCG	3.37
